Hits are enriched below; roughly 3.4% of the tested compounds scored in any of these assays.
KLK7 zymogen act = activates the human kallikrein-7 zymogen. purified proKLK7, EDANS-DABCYL substrate fluorescence; 100% is mature enzyme control, 0% vehicle. 0.9% of 370,000 active. activation, % at 7 µM;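 active = activation above the mean of all tested compounds plus 3 SD, computed per campaign excluding outliers beyond control limits, cut at about 13% in these data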
Target sequence (P49862 whole entry, looked up): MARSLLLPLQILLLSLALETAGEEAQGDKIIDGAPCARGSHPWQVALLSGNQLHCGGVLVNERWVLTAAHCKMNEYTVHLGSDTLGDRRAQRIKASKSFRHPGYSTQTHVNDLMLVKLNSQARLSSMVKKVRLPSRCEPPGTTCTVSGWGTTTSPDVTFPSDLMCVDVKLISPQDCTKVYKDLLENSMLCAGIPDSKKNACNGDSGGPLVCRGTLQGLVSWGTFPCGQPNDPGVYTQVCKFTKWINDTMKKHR
sPLA2-III inh = Inhibits HGIII-sPLA2 liposome hydrolysis, primary screen; 0.56% of 370,000 active; QFRET BODIPY PC-A2 liposome hydrolysis, fluorescence; inhibition, % at 12.2 µM; Q9NZ20;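 active = inhibition above mean plus 3 SD of compounds lying within the high and low control bounds, cut at about 19% in these data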
ADAM17 inh = inhibitors of human ADAM17; P78536; recombinant ADAM17, EDANS/DABCYL FRET peptide cleavage; inhibition, % at 6.95 µM; 0.83% of 370,000 active;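 active = inhibition above the mean of compounds lying between control limits plus 3 SD, set per campaign, cut at about 8.5% in these data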
PLC-gamma1 inh = inhibitors of human phospholipase C gamma1; P19174; purified PLC-gamma1, fluorogenic substrate, fluorescence; inhibition, % at 12.2 µM; 0.84% of 370,000 active; AID 720700; in the data active = inhibition above about 9.5%
PLC-beta3 inh = PLC-beta3 (human) inhibition, primary screen | Purified PLC-beta3, fluorogenic substrate, fluorescence | Q01970 | 0.18% of 370,000 active | inhibition, % at 12.2 µM; in the data active = inhibition above about 11%
ADAM10 inh = ADAM10 inhibition, QFRET primary screen; recombinant ADAM10, EDANS/DABCYL FRET peptide cleavage, 3 h; inhibition, % at 7 µM; 0.62% of 370,000 active;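 active = inhibition above a per-campaign cutoff equal to the mean of compounds falling between control-based bounds plus 3 SD, cut at about 20% in these data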
ADAM10 ctr = inhibits human ADAM10 in ADAM17 exosite counter-screen; inhibition, % at 6.95 µM; shares compounds with ADAM17 inh; 47% of 2,900 active; recombinant ADAM10, EDANS/DABCYL FRET peptide cleavage, 3 h;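 active = mean inhibition over the triplicate runs exceeds the activity threshold set in the earlier primary screen, cut at about 20% in these data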
ADAM17 confirm = confirmation of inhibitors of human ADAM17; shares compounds with ADAM17 inh; recombinant ADAM17, EDANS/DABCYL QFRET peptide cleavage; inhibition, % at 6.95 µM; 65% of 2,900 active; AID 743257;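 active = mean inhibition across replicates above the hit cutoff set in the primary screen, cut at about 8.5% in these data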
Of the large screens only hits and unclear results are named; the others gave an inactive call (follow-up assays come after a bar, where shown).

C[C@H](CO)N1C[C@H](C)[C@@H](CN(C)S(=O)(=O)c2ccccc2)Oc2c(NC(=O)Nc3ccccc3)cccc2C1=O	none
CCc1ccc(/C=C2/Sc3ccccc3N(CC(=O)NCC3CCCO3)C2=O)cc1 (configuration not stated)	ADAM17 inh 8.8 | ADAM10 ctr inactive | ADAM17 confirm inactive
CCN(CC)C(=O)C1=C(C)N(Cc2ccc(C(C)(C)C)cc2)C(=O)C(CC(=O)NC(c2ccccc2)c2ccccc2)C1 (configuration not stated)	ADAM17 inh 9.3 | ADAM10 ctr 27 | ADAM17 confirm 13
Cc1ccccc1OCc1nc(-c2ccc(NC(=O)c3cccs3)cc2)no1	ADAM17 inh 12 | ADAM10 ctr inactive | ADAM17 confirm inactive
Cc1ccc(Cn2c(=S)[nH]c3ccccc3c2=O)cc1	none
CCOC(=O)c1c(NC(=O)COC(=O)c2ccccn2)sc(C(=O)N(C)C)c1C	none
CC(C)(C)c1ccc(-c2csc(N3CCC(C(N)=O)CC3)n2)cc1	none (no result: KLK7 zymogen act)
O=C(COc1ccc(Cl)cc1Cl)NCCCCc1ccccc1	ADAM17 inh 18 | ADAM10 ctr 31 | ADAM17 confirm 13
O=C(c1ccccc1)c1ccc(C(=O)N2CCN(c3ccc(O)cc3)CC2)cc1	ADAM17 inh 8.7 | ADAM10 ctr inactive | ADAM17 confirm inactive
C[C@@H]1CN([C@H](C)CO)C(=O)c2cc(NC(=O)Cc3ccccc3)ccc2O[C@H]1CN(C)Cc1ccc(Oc2ccccc2)cc1	ADAM17 inh 9.2 | ADAM10 ctr 28 | ADAM17 confirm 19
COc1cccc(NC2c3ccccc3C(=O)N2Cc2ccccc2Cl)c1 (configuration not stated)	ADAM17 inh 11.7 | ADAM10 ctr inactive | ADAM17 confirm 10.8
CNc1ccccc1/C(O)=C(\C#N)C(=O)NCc1cccs1	none
O=C(Nc1ccc(F)cc1)OCc1cn(Cc2c(F)cccc2F)nn1	none
O=C(CSc1nnc(COc2cccc3ccccc23)o1)N1c2ccccc2CCc2ccccc21	ADAM17 inh 8.9 | ADAM10 ctr inactive | ADAM17 confirm inactive
O=C(CSc1nc2ccccc2[nH]1)N1c2ccccc2Sc2ccccc21	ADAM17 inh 12 | ADAM10 ctr 24 | ADAM17 confirm 14
Cc1ccc(NC(=S)N/N=C/c2ccc([N+](=O)[O-])s2)cc1	ADAM17 inh 11 | ADAM10 ctr 33 | ADAM17 confirm 19
CCOC(=O)/C(C#N)=C(C)/C=C1\Sc2ccccc2N1CC	none
COc1ccc(N2C(=O)c3ccccc3NC2c2cccnc2)cc1 (configuration not stated)	none
O=c1c2ccccc2c(/C=N/c2nnc(Cc3ccccc3)s2)c(O)n1-c1ccc(Cl)cn1	none
COC(=O)Cc1ccc(NC(=S)NCC(C)C)cc1	none
CCCCCCC(=O)NC1CCCCN(Cc2ccc(Cl)cc2)C1=O (configuration not stated)	none
CCc1cc(C(=O)OC)c(NC(=O)C2CC(=O)NN2Cc2ccccc2)s1 (configuration not stated)	ADAM17 inh 9.3 | ADAM10 ctr inactive | ADAM17 confirm 15
CCN(CC)C(=O)N1CCC(NC(=O)Cc2ccccc2)CC1	ADAM17 inh 9.4 | ADAM10 ctr inactive | ADAM17 confirm inactive
Cc1cc(Oc2ccccc2)nc(SCC(=O)Nc2ccc(Cl)c(Cl)c2)n1	ADAM17 inh 14 | ADAM10 ctr inactive | ADAM17 confirm 12
C=CCOc1ccc(CNc2nn[nH]n2)cc1	ADAM17 inh 9.1 | ADAM10 ctr inactive | ADAM17 confirm inactive
CC(C)(C)[C@@H]1COC(=O)[C@H](Cc2ccc(F)cc2)CC/C=C\C[C@H](CC(=O)N(CCO)Cc2ccccc2)C(=O)N1	ADAM17 inh 11 | ADAM10 ctr inactive | ADAM17 confirm inactive
CC(=O)N1CC(C)Sc2ccc(S(=O)(=O)NCCc3ccc(C)cc3)cc21 (configuration not stated)	ADAM17 inh 9.3 | ADAM10 ctr inactive | ADAM17 confirm inactive
O=C(Cc1ccc(Nc2nc3ccc(Br)cc3[nH]2)cc1)NCCc1cccs1	ADAM17 inh 8.9 | ADAM10 ctr inactive | ADAM17 confirm 9.5
Cc1ccc(CN2CCSc3ccc(C(=O)NCCCN4CCOCC4)cc32)cc1	none
Cc1occc1C(=O)NNC(=O)COc1ccc(Br)cc1Br	ADAM17 inh 8.8 | ADAM10 ctr inactive | ADAM17 confirm inactive
CCOC(=O)[C@H]1[C@H]2COc3ccc(Br)cc3[C@@H]2N2C(=O)CN(Cc3ccc(C)cc3)C(=O)[C@@]12C	ADAM17 inh 9.6 | ADAM10 ctr 28 | ADAM17 confirm 17
CN1OC[C@@H]2CN3C(=NCCc4ccccc4)Sc4ccccc4[C@@H]3C[C@@H]21	none
O=C1C(Cc2ccccc2)NC(=S)N1c1ccccc1 (configuration not stated)	ADAM17 inh 10 | ADAM10 ctr inactive | ADAM17 confirm inactive
COc1cc(OC)cc(-c2cn[nH]c2N)c1	ADAM17 inh 9.1 | ADAM10 ctr inactive | ADAM17 confirm 13
O=C(c1ccco1)N1CCN(C(=O)c2cnn(-c3ccc(Cl)cc3)c2C2CCNCC2)CC1	none
COc1ccc2c(c1)OC[C@H]1[C@H]2N2C(=O)CN(Cc3ccc(Cl)cc3)C(=O)[C@@]2(C)[C@H]1c1ccccc1	ADAM17 inh 9.9 | ADAM10 ctr 29 | ADAM17 confirm 13
COc1cc2c(cc1OC)C(c1ccc(Cl)cc1)=NCC2	none

Assay outcomes: PubChem, The Scripps Research Institute Molecular Screening Center
